Laboratory results: PubChem BioAssay (NCI)
The panel holds about 79,000 compounds, 15% with a hit somewhere; the sample as a whole holds those more often. Values without a mark were called inactive. The source made the active and inactive calls. Rule as the data show it: active = growth inhibition above about 70%; inactive = the rest. Where a SMILES comes first, the peptide text is derived from it. [ ]: non-standard residue; d: D form. Phe(4-Cl) = N[CH](Cc1ccc(Cl)cc1)C(=O)O; 3Pal = N[CH](Cc1cccnc1)C(=O)O

Tests used:
[1] = NCI Yeast Anticancer Drug Screen. Data for the rad50 strain (AID 155);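 also: 0% = growth of vehicle-only cultures of the same strain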; conditions: S. cerevisiae rad50 strain growth inhibition, hits give high values
Outline: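 Compounds were tested on a yeast strain with an engineered DNA damage repair alteration; the reported value is growth inhibition normalised to vehicle treatment.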

[2] = NCI Yeast Anticancer Drug Screen. Data for the mec2-1 strain (AID 157); conditions: S. cerevisiae mec2-1 strain, hits give high values
Outline: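 Each compound was tested on mec2-1 yeast, a strain altered in DNA damage repair or cell cycle control. Growth inhibition is reported relative to vehicle.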

[3] = NCI Yeast Anticancer Drug Screen. Data for the sgs1 mgt1 strain (AID 161);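 also: 0% = growth of cultures given vehicle only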; conditions: S. cerevisiae sgs1 mgt1 strain, hits give high values
Outline: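 Inhibition of yeast growth, normalised to vehicle-treated controls, is reported for a strain bearing genetic alterations in DNA damage repair.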

[4] = NCI Yeast Anticancer Drug Screen. Data for the cln2 rad14 strain (AID 165);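 also: 0% = growth equal to vehicle treated cultures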; conditions: S. cerevisiae cln2 rad14 strain, hits give high values
Outline: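 Test compounds were added to cln2 rad14 yeast cultures; inhibition of growth was then determined by comparison with vehicle treatment.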

[5] = NCI Yeast Anticancer Drug Screen. Data for the bub3 strain (AID 167); conditions: S. cerevisiae bub3 mutant strain, hits give high values
Outline: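 Growth of a checkpoint-deficient yeast mutant is measured after compound exposure. Values represent inhibition relative to vehicle.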

[6] = NCI Yeast Anticancer Drug Screen. Data for the mlh1 rad18 strain (AID 175); conditions: S. cerevisiae mlh1 rad18 strain growth inhibition, hits give high values
Outline: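 Inhibition values reflect reduced growth of mutant yeast versus vehicle-treated controls following compound exposure; the mutations affect DNA damage repair.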

[7] = at 5.0 µM (retest, dose inferred, filed as 0.5)
[8] = at 50.0 µM (retest, dose inferred, filed as 5.0)

Row | Compound | growth inhibition [1, 7] | growth inhibition [1, 8] | growth inhibition ([1]; at 50.0 µM) | growth inhibition [2, 7] | growth inhibition [2, 8] | growth inhibition ([2]; at 50.0 µM) | growth inhibition [3, 7] | growth inhibition [3, 8] | growth inhibition ([3]; at 50.0 µM) | growth inhibition [4, 7] | growth inhibition [4, 8] | growth inhibition ([4]; at 50.0 µM) | growth inhibition [5, 7] | growth inhibition [5, 8] | growth inhibition ([5]; at 50.0 µM) | growth inhibition [6, 7] | growth inhibition [6, 8] | growth inhibition ([6]; at 50.0 µM)
1 | O/N=C1/C(=C/c2ccc(Cl)c(Cl)c2)CCCC1C(NO)c1ccc(Cl)c(Cl)c1 (configuration not stated) | 17% | 96% (active) | 64% | -1% | 98% (active) | 1.9% | 2% | 96% (active) | 25.2% | -6% | 97% (active) | -14.8% | -1% | 96% (active) | 21.6% | 1% | 97% (active) | 79% (active)
2 | CN(C)c1ccc(/C=C(\NC(=O)c2ccccc2)c2nc3ccccc3s2)cc1 | 35% | 96% (active) | 97.1% (active) | 20% | 97% (active) | 97.2% (active) | 61% | 97% (active) | 98% (active) | 17% | 95% (active) | 97.3% (active) | 37% | 97% (active) | 95% (active) | 27% | 96% (active) | 97% (active)
3 | COc1cc(/C=C2\Sc3scc(-c4cccc([N+](=O)[O-])c4)[n+]3C2=O)cc(OC)c1OC | 1% | 94% (active) | 99% (active) | -1% | 82% (active) | 99% (active) | 13% | 40% | 86.2% (active) | -26% | 91% (active) | 98.4% (active) | -10% | 95% (active) | 99.1% (active) | 5% | 73% (active) | 99% (active)
4 | O=C(/C=C/c1ccccc1)CCN1CCOCC1 | 21% | 99% (active) | 91.3% (active) | 26% | 99% (active) | 85.3% (active) | 22% | 100% (active) | 86.5% (active) | 0% | 84% (active) | 88.7% (active) | 35% | 100% (active) | 88.8% (active) | 32% | 99% (active) | 84.7% (active)
5 | CCCCCCCCCCCCCCCC[n+]1ccc(/C=C/c2ccccc2)cc1 | 75% (active) | 95% (active) | 98.4% (active) | 100% (active) | 96% (active) | 98.8% (active) | 99% (active) | 98% (active) | 98.5% (active) | 46% | 94% (active) | 97.8% (active) | 88% (active) | 97% (active) | 97.8% (active) | 99% (active) | 98% (active) | 97.7% (active)
6 | COc1cc(C2C(C(=O)O)=C(C)Oc3cc4c(cc32)OCO4)cc(OC)c1OC (configuration not stated) | 91% (active) | 90% (active) | 94.2% (active) | 70% (active) | 88% (active) | 92.8% (active) | 77% (active) | 93% (active) | 97% (active) | 82% (active) | 91% (active) | 88.8% (active) | 86% (active) | 87% (active) | 48.5% | 68% | 85% (active) | 97.8% (active)
7 | COC(=O)c1c(C(N)=O)c(C)n(NC(=O)Nc2ccccc2)c1C | 25% | 93% (active) | 96.2% (active) | 24% | 95% (active) | 85.1% (active) | 41% | 94% (active) | 95% (active) | 32% | 91% (active) | 81.4% (active) | 37% | 92% (active) | 86.2% (active) | 63% | 95% (active) | 87.8% (active)
8 | Cc1c(CCCl)c(N=[N+]=[N-])n2c(nc3ccccc32)c1C#N | 31% | 46% | 83.8% (active) | 27% | 45% | 71.2% (active) | 23% | 51% | 56.6% | 20% | 34% | 63.4% | 23% | 57% | 78.2% (active) | 28% | 48% | 56.5%
9 | Cc1ccc(SCc2ccccc2Cl)nn1 | -2% | 3% | 6.6% | -9% | 11% | -2.15% | -8% | 17% | -2.3% | 3% | 20% | 31.1% | 6% | 34% | 15.4% | -1% | 19% | 4.75%
10 | Nc1nnc(CCC(=O)Nc2ccccc2Cl)o1 | -2% | -5% | -1.3% | 0% | 4% | 79.5% (active) | -6% | -2% | 98.5% (active) | 7% | 9% | 98.2% (active) | 1% | 2% | 98.8% (active) | -5% | 2% | 98.5% (active)
11 | COc1cc(OC)c(C(=O)[O][Sn]([c]2ccccc2)([c]2ccccc2)[c]2ccccc2)cc1OC | 100% (active) | 98% (active) | 98.4% (active) | 100% (active) | 100% (active) | 96.3% (active) | 99% (active) | 99% (active) | 97.3% (active) | 99% (active) | 99% (active) | 90.5% (active) | 96% (active) | 99% (active) | 96.1% (active) | 99% (active) | 100% (active) | 96.7% (active)
12 | CC(C)OP(=O)(OC(C)C)/C(I)=N/Nc1ccc([N+](=O)[O-])cc1 | -7% | -1% | 68.7% | -6% | 8% | 13.9% | 6% | 37% | 38.4% | -14% | 14% | 13.1% | 1% | -1% | 61.7% | 9% | 4% | 70%
13 | Cc1ccc2sc3ccc(N)cc3c(=O)c2c1 | 27% | 84% (active) | 62.6% | 24% | 74% (active) | 31.6% | 26% | 89% (active) | 60.6% | 26% | 58% | 43.7% | 25% | 95% (active) | 66.2% | 27% | 92% (active) | 81.8% (active)
14 | CN1CCCC(C(=O)OCC(=O)C2(O)CCC3C4CCC5=CC(=O)CCC5(C)C4C(O)CC32C)C1 (configuration not stated) | 13% | 11% | 29.2% | -5% | 0% | 5% | -7% | 5% | -11% | 3% | 8% | 38.4% | -7% | 9% | 12.4% | -3% | 35% | 42.9%
15 | CCC(C)CNCCCCCNc1cc(OC)cc2cccnc12 (configuration not stated) | 37% | 67% | 45.5% | 35% | 62% | 43.9% | 38% | 87% (active) | 66.5% | 47% | 57% | 48.2% | 39% | 75% (active) | 90.3% (active) | 29% | 53% | 70.3% (active)
16 | CC(=O)NC(Cc1ccc(Cl)cc1)C(=O)NC(Cc1ccc(Cl)cc1)C(=O)NC(Cc1cccnc1)C(=O)NC(CO)C(=O)NC(Cc1ccc(O)cc1)C(=O)NC(CCCN=C(N)N)C(=O)NC(CC(C)C)C(=O)NC(CCCN=C(N)N)C(=O)N1CCCC1C(=O)NC(C)C(=O)O (configuration not stated) (Ac-[Phe(4-Cl)][Phe(4-Cl)][3Pal]SYRLRPA-OH; configuration not given here) | -20% | -8% | 18.1% | -9% | -16% | 17.9% | -14% | 0% | 5.15% | -18% | -7% | 9.9% | -4% | 8% | 16.7% | 29% | -22% | 53.4%
17 | Cc1cc(SCC(=O)c2ccccc2)cc(C)[o+]1 | -4% | 82% (active) | 92% (active) | -5% | 80% (active) | 95.6% (active) | -7% | 44% | 56.4% | -6% | 1% | 17.6% | 0% | 86% (active) | 97.9% (active) | 1% | 69% | 95.4% (active)
18 | CN(C)C1C[C@@H](O[Si](C)(C)C(C)(C)C)C=C1S(=O)(=O)c1ccccc1 (some centres not stated) | -16% | 100% (active) | 44.8% | -4% | 100% (active) | 47.8% | -18% | 100% (active) | 36.4% | -14% | 99% (active) | 33.5% | -14% | 100% (active) | 7.75% | 4% | 100% (active) | 58%
19 | Oc1ccc(-c2nnc(-c3ccccc3)nn2)cc1 | -154% | -160% | 56.4% | -48% | -53% | 8.95% | -66% | -63% | -3.9% | -47% | -66% | -52.5% | -47% | -19% | 58.5% | -121% | -147% | -9.85%
